This is an account of results in article PMC12440807.

The target of test [1] is RNA polymerase II-associated factor 1 homolog (UniProt Q8N7H5). In words: cross-link between two proteins; cross-linking mass spectrometry.
Test [2] has as its target Transcription elongation factor SPT6 (UniProt Q7KZ85). In words: cross-link between two proteins; affinity purification or IP with mass spectrometry; cross-linking mass spectrometry.

Turning to “Transcription elongation factor SPT6, Q7KZ85”, the “listed as a hit” value in test [1] was “yes”. “DNA-directed RNA polymerase II subunit RPB1, P24928”: in test [2], the “listed as a hit” value is “yes”.
